# Results published in publication PMC12548414.
# Screen size: about 1,600 compounds; about 20 (1%) showed an effect of 50% or more. The sample as a whole holds a higher share of strong results than the screen did.
# Test system: T1, E. coli pLC1021 (luc-trpAt trans-translation reporter)
# T1 construct: pLC1021 luc-trpAt reporter strain
# Design: species or system Escherichia coli pLC1021; luc-trpAt non-stop luciferase reporter; luminescence rises when trans-translation is inhibited; normalized to KKL-35 and DMSO
# Conditions: reporter signal, KKL-35 = 100%; rise means trans-translation inhibition; 2 h, 20 µM
# Experimental: The luciferase screen was performed as previously described ([16]). […] 48 µL of cells was transferred to white 96-well plates, and 2 µL DMSO or 20 µM compound, or 20 µM KKL-35 was added. Plates were sealed with adhesive film, vortexed gently to mix, and incubated at room temperature for 2 h. 50 µL Bright-Glo reagent (Promega, Madison, WI) was added to each well, and the plates were sealed with adhesive film, vortexed vigorously, and incubated for an additional 10 min at room temperature. Luminescence was measured at 560 nm using a SpectraMax i3 microplate reader and readings for each plate were normalized to the average of three KKL-35-treated wells (positive control) and three DMSO-treated wells (negative control) within the plate to correct for plate-to-plate and day-to-day variations. Results from at least two biological repeats were averaged, and GraphPad Prism was used to plot the data. We screened a library of 1,601 anti-tubercular small molecules for their ability to inhibit trans-translation using a luciferase reporter in Escherichia coli. In this luc-trpAt reporter, the firefly luciferase gene has a trpA transcriptional terminator before the stop codon, such that luciferase is translated from a non-stop mRNA ([16]). When trans-translation is active, the luciferase will be tagged and degraded, but when trans-translation is inhibited, active luciferase will accumulate, resulting in a luminescent signal when luciferin is added. Luciferase activity was measured after growth in the presence of compounds from the library at 20 µM, using the known trans-translation inhibitor KKL-35 as a positive control (Fig. 1A) ([16], [17]). Compounds with activity one standard deviation above the median were scored as positive (Fig. S1 and Table S1).
row,Compound,% activation [%]
1,CC(=O)Nc1ccc2cccc(O)c2n1 [KKL-0957],55
2,Cc1cc(Nc2ccccc2)n(-c2nc3ccccc3[nH]2)n1 [KKL-0835],21
3,CCCC(=O)NC(=S)Nc1ccc(N2CCN(C(=O)c3cccs3)CC2)c(Cl)c1 [KKL-0912],0
4,Cc1ccc2[nH]c3c(c2c1)CCCC3NCCCOc1ccc(F)cc1 (stereo not shown) [KKL-0771],84
5,CCc1ccc(C2CC(C(F)(F)F)n3ncc(C(=O)NCc4cccs4)c3N2)cc1 (stereo not shown) [KKL-1779],0
6,Cc1ccc2cc3c(nc2c1C)OC(=O)N(C1CCCC1)C3 [KKL-0690],1
7,O=C(Nc1nc(-c2ccccn2)cs1)c1ncc(Cl)c(Cl)c1Cl [KKL-0390],10
8,COc1cc2cc(-c3nc4ccccc4[nH]3)c(N)nc2cc1OC [KKL-0395],22
9,Cc1ccc(C(=O)NC[C@H]2C[C@@H]3CCN2C[C@@H]3c2cc(-c3ccc4ccccc4c3)nn2C)cc1 [KKL-0337],0
10,Cn1nc(-c2ccc3ccccc3c2)cc1[C@H]1CN2CC[C@H]1C[C@@H]2COC(=O)Nc1cccc(C(F)(F)F)c1 [KKL-0323],0
11,Cc1cc(NCc2ccccn2)n2ncc(-c3ccccc3)c2n1 [KKL-0947],0
12,Nc1cccnc1Nc1ccc(Cl)cc1 [KKL-1858],0
13,CCCc1cc2c(=O)c(-c3ccc4c(c3)OCCCO4)coc2cc1OCC(=O)OCC [KKL-1419],0
14,O=C(NCCCn1ccnc1)c1cccnc1Nc1cccc(C(F)(F)F)c1 [KKL-0554],15
15,COc1cc(CN(CCCn2ccnc2)Cc2ccc(C)s2)cc2c1OCO2 [KKL-0341],9
16,Nc1nc(N)c2c(Sc3ccc4ccccc4c3)cccc2n1 [KKL-1710],0
17,CSc1ncc(C(=O)NC2(c3ccccc3)CCCC2)cn1 [KKL-0465],0
18,CCOC(=O)COc1ccc(C(=O)Nc2ccc(F)cc2)cc1 [KKL-0783],0
19,NC1CCc2nc(-c3ccncc3)nc(Nc3cccc(C(F)(F)F)c3)c2C1 (stereo not shown) [KKL-0541],802
20,COC(=O)[C@@H]1Cc2c([nH]c3ccccc23)[C@H]2C[C@H](NCc3cccnc3)C[C@@H](c3ccc(C(F)(F)F)cc3)N21 [KKL-1613],0
21,CCOC(=O)c1c(NC(=O)COc2ccc(C(C)C)cc2)sc2c1CCC2 [KKL-1530],0
22,Brc1cncc(-c2cc(NCCCn3ccnc3)nc(-c3ccccc3)n2)c1 [KKL-1784],0

row,Compound,% activation [%]
1,CC1CN(c2ccc([N+](=O)[O-])cc2)CCN1C(=O)c1cccc(Br)c1 (stereo not shown) [KKL-1355],0
2,NC1CCc2nc(-c3cccnc3)nc(Nc3ccc(C(F)(F)F)cc3)c2C1 (stereo not shown) [KKL-0526],137
3,CCn1ccnc1CN(C)Cc1cn(-c2ccc(C)cc2)nc1-c1ccc(F)cc1 [KKL-0657],0
4,O=C(Nc1ccc2c(c1)CN(C(=O)/C=C/c1cccs1)CC2)c1ccncc1 [KKL-0616],0
5,CCC(OC(C)=O)c1ccc(OC(C)=O)c(OC)c1 (stereo not shown) [KKL-0758],7
6,Cc1nn(-c2ccccc2)c2c1C(c1ccc(O)c(O)c1)N1C(=N2)C(Nc2ccccc2)=Nc2ccccc21 (stereo not shown) [KKL-0996],0
7,O=[N+]([O-])c1cccc(NC(S)=Nc2ccc(Cl)c(C(F)(F)F)c2)c1 [KKL-1319],0
8,Cc1cccc(NC(=S)NC(=O)CC23CC4CC(CC(C4)C2)C3)c1 [KKL-1311],0
9,Cc1ccc(CN(CCCn2ccnc2)Cc2cccc(Cl)c2Cl)o1 [KKL-1195],17
10,O=C(/C=C/c1cccc(C(F)(F)F)c1)Nc1cccc(C(F)(F)F)c1 [KKL-1369],0
11,NC1CCc2nc(-c3ccncc3)nc(Nc3ccc(C(F)(F)F)cc3)c2C1 (stereo not shown) [KKL-0539],620
12,O=C(Nc1ccc(Oc2cccnc2)cc1)C1Oc2ccccc2O1 [KKL-0696],0
13,COc1ccccc1C(=O)NNC(=S)NC(=O)c1ccc(-c2ccccc2)cc1 [KKL-0561],11
14,CCCOC(=O)CSc1nnc(-c2cc(OC)c(OC)c(OC)c2)o1 [KKL-1095],0
15,CC(=O)NC(=S)NNC(=O)c1ccc(-c2ccccc2)cc1 [KKL-0063],99
16,O=C(O)c1ccc(NC(=S)NC(=O)c2ccc(-c3ccccc3)cc2)cc1 [KKL-1292],0
17,O=C(NCCCc1ccc(F)cc1)c1cc(-c2ccccn2)[nH]n1 [KKL-0693],0
18,O=C(CSc1ccccc1)Nc1ccc(-c2nc3ccccc3c(=O)o2)cc1 [KKL-0595],1
19,Cc1sc2nc(C(C)C)n(C3CCN(C(=O)c4ccncc4)CC3)c(=O)c2c1C [KKL-0464],14
20,Cc1ccc(-n2cc(CNCCCn3ccnc3)c(-c3cccc(C)c3)n2)cc1 [KKL-0662],0
21,Cc1ccc(C2(O)CCN(CCNC(=O)c3oc4ccccc4c3C)CC2)cc1 [KKL-0340],1
22,O=C(NCc1cc(Cl)cc(Cl)c1)c1c(C(F)(F)F)nc2ccccn12 [KKL-1807],0

row,Compound,% activation [%]
1,CCOC(=O)Cc1csc(NC(=O)c2c(O)c3ccccc3n(CCC(C)C)c2=O)n1 [KKL-1615],75
2,Clc1ccc(OCCCCCn2ccnc2)c(Cl)c1 [KKL-0421],0
3,CSc1ncc(CN2CCCC(C(=O)c3ccc(-c4ccccc4)c(F)c3)C2)cn1 (stereo not shown) [KKL-0344],0
4,CCOC(=O)CSc1nc(C#N)c(SCC(=O)OCC)s1 [KKL-0955],12
5,Cc1c(C(=O)NC(=S)Nc2ccc(Oc3ccc(Cl)cc3)cc2)cccc1[N+](=O)[O-] [KKL-0735],17
6,COC(=O)c1cccc(NC(=S)NC[C@H]2C[C@@H]3CCN2C[C@@H]3c2cc(-c3ccc4ccccc4c3)nn2C)c1 [KKL-1596],71
7,Fc1ccc(Nc2nc(-c3ccccn3)cs2)cc1 [KKL-0715],18
8,CC(C)(C)c1cc(NCCCn2ccnc2)n2ncc(-c3ccc(Cl)cc3)c2n1 [KKL-1011],9
9,N#CCc1ccc(NC(=O)/C=C/c2ccc([N+](=O)[O-])o2)cc1 [KKL-1204],0
10,O=C(Nc1ccc(Cl)cc1)Nc1ccc(F)c(F)c1 [KKL-1350],0
11,CCOC(=O)c1ccc(NC(=O)C2C(=O)N(C)C3(C)CC2c2ccccc2O3)cc1 (stereo not shown) [KKL-1246],0
12,CSc1ccc(-c2nnc(NC(=O)c3ccc(Cl)s3)o2)cc1 [KKL-1706],50
13,O=C(CC12CC3CC(CC(C3)C1)C2)Nc1cccc(C(F)(F)F)c1 [KKL-1282],0
14,N#Cc1ncn(-c2ccc3nnc(C(F)(F)F)n3n2)n1 [KKL-1886],0
15,CN1CCN(c2cc(-c3ccncc3)nc(-c3ccccc3)n2)CC1 [KKL-1795],237
16,Oc1ccc(Br)c2cccnc12 [KKL-0093],371
17,O=C(Nc1ccc(Cl)cc1)c1cc2c(cc1O)[nH]c1ccccc12 [KKL-0896],102
18,COC(=O)CSc1nc(N)c2c3c(sc2n1)CCCC3 [KKL-0994],9
19,O=C(NCc1cnn(-c2cccc(F)c2)c1)c1cc(COc2cccc3cccnc23)on1 [KKL-0634],2
20,Cc1nn(-c2ccc(F)cc2)c2nc(O)c(CNCc3ccccc3F)cc12 [KKL-0342],0
21,CCc1cc(C(=O)OC)c(N=C(S)NCc2ccc(Cl)c(Cl)c2)s1 [KKL-1547],0
22,C(=C\c1nc(N2CCCC2)c2ccccc2n1)/c1ccccc1 [KKL-1269],0

row,Compound,% activation [%]
1,C#CCOc1cccc(CN2CCn3cccc3C2CC)c1 (stereo not shown) [KKL-0516],0
2,O=C(c1cnn(C(=O)c2ccco2)c1)c1cc(F)ccc1O [KKL-1685],3
3,Cc1oc2ccccc2c1CN(CCCn1ccnc1)Cc1cccc(F)c1 [KKL-0544],0
4,CC(C)(C)c1ccc(C(=O)NC(=S)Nc2ccc(C(=O)O)cc2)cc1 [KKL-1314],0
5,CC(C)(C)c1ccc(C(=O)NC(=S)N2CCCC2)cc1 [KKL-1436],12
6,O=C(NCc1ccco1)N1CCN(Cc2ccc(Cl)s2)CC1 [KKL-1727],3
7,COc1ccccc1C1(O)CCN(Cc2cnn(-c3ccc(C)cc3)c2)CC1 [KKL-0553],7
8,CCc1ccc(Nc2nnc(SCc3cc(C)on3)s2)cc1 [KKL-1791],0
9,O=C(Nc1ccn(Cc2ccc(Cl)cc2)n1)c1ccc2c(c1)OCO2 [KKL-0566],0
10,O=C(Oc1c(Cl)cc(Cl)c2cccnc12)c1ccc([N+](=O)[O-])cc1 [KKL-0754],96
11,Cc1cc(C)c(-n2cccn2)c(CN(CCCn2ccnc2)Cc2ccc(F)cc2)c1 [KKL-1032],8
12,CNc1nc(SCC(=O)N(C)Cc2ccc(Cl)s2)nc2ccccc12 [KKL-1768],0
13,COc1cccc(O)c1CN1CCC(C(=O)Nc2ccc(-c3cccc(C)c3)cc2)CC1 [KKL-0508],0
14,CCOC(=O)/C(C#N)=C/c1ccc(-c2ccc(F)cc2)o1 [KKL-0788],0
15,Cc1ccc2nc(C(F)(F)F)c(C(=O)NCc3cccc(OC(C)C)c3)n2c1 [KKL-1772],2
16,CC(=O)NC(=S)NNC(=O)c1ccc(C(C)(C)C)cc1 [KKL-0588],143
17,COc1ccc(C(=O)Oc2cccc3cccnc23)cc1[N+](=O)[O-] [KKL-1648],0
18,Cc1ccc(C(=O)NC(=S)Nc2ccc(S(=O)(=O)NC(C)C)cc2)cc1Br [KKL-0593],0
19,COc1ccc(C(C)(C)C)cc1N=C(S)Nc1ccc(Cl)c(Cl)c1 [KKL-1535],0
